VP16 counter = Gal4-VP16 reporter inhibition counter-screen | Potency, µM (doses to about 53.6 µM), for the others: at the top dose activity, negative = inhibition, usual class: inhibitors | Drosophila S2 Gal4-VP16 UAS-luciferase, luminescence, 20 h | hit rate 3.5% among 310,000 | AID 2546;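 note: Gal4-VP16 expression switched on by copper sulfate through the metallothionein promoter; nearly all actives have a fitted effect of over 50% in size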
RORg inh = inhibitors of mouse ROR gamma transcriptional activity; hit rate 5.4% among 310,000; AID 2551; P51450; Potency, µM (titrated, usually from 53.6 µM), for inactives: at the top dose activity change, negative = inhibition, hits mostly inhibitors; Drosophila S2 Gal4-RORgamma UAS-luciferase reporter, 20 h; note: nearly all actives have a fitted effect of over 60% in size
Target sequence (P51450 whole entry, looked up, the tested form may be a part): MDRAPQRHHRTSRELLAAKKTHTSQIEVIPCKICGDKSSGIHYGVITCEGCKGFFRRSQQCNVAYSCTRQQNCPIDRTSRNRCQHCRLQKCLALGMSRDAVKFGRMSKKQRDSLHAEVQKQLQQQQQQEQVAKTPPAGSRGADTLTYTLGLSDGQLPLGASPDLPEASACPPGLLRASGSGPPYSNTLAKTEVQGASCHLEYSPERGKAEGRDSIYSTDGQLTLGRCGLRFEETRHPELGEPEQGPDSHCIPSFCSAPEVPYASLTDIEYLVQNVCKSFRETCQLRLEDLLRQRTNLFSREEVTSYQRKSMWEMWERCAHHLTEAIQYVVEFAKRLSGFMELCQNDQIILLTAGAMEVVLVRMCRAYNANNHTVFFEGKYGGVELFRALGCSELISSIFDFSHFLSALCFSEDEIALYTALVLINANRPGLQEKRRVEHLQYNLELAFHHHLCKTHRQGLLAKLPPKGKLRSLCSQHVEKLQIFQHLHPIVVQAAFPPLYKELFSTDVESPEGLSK
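ROR gamma transcriptional activity was tracked as Gal4-UAS luciferase output in stably transfected Drosophila Schneider cells, with compound added 1 hr before 700 uM copper sulfate induction and a 20 hr ambient-temperature incubation.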
Tau fluor cs = counter-screen for tau fibril formation inhibitors | tau K18 P301L Alexa594 fluorescence, heparin fibrillization | Potency, µM (series often up to 57.7 µM), for inactives: top-dose activity change, negative = decrease | AID 1463 | hit rate 0.93% among 280,000; note: nearly all actives have a fitted effect of over 55% in size
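Human K18 P301L tau (15 uM unlabeled plus 0.24 uM Alexa 594-labeled, final) in 100 mM sodium acetate pH 7 was mixed with compound and 20 uM heparin and incubated 6 hr at 37 C.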
Tau fibril ThT = tau fibrillization inhibition (ThT binding) | AID 1460 | recombinant tau K18 P301L (four-repeat tau fragment), heparin-induced fibrillization, ThT fluorescence | Potency, µM (titrated, usually from 57.4 µM), without a hit: top-dose activity, negative = inhibition, usual class: inhibitors | P10636 | hit rate 2.1% among 270,000; note: nearly all actives have a fitted effect of over 55% in size
Target sequence (P10636 561-689 P618L limits assumed): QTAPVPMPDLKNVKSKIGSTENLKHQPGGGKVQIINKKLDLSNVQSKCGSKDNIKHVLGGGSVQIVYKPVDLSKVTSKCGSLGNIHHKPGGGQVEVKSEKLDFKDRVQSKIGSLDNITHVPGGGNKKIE
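Recombinant human tau K18 fragment […] carrying P301L, 15 uM unlabeled plus 0.24 uM Alexa 594-labeled, was fibrillized with 20 uM heparin in 100 mM sodium acetate pH 7 for 6 hr at 37 C; 30 uM ThT fluorescence read after 1 hr.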
Tau fibril FP = blocks human tau fibril formation measured by polarization. P10636. K18 P301L tau heparin fibrillization, Alexa594 FP, 6 h. Potency, µM (titrated, usually from 57.7 µM), without a hit: top-dose activity, negative = inhibition, most hits filed as inhibitors. hit rate 0.39% among 280,000. AID 1468; note: nearly all actives have a fitted effect of over 55% in size
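Recombinant K18 P301L […], labeled with Alexa 594 at 0.24 uM over 15 uM unlabeled; heparin inducer 20 uM final; 37 C, 6 hr; FP endpoint.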
* hit, by the source's call; [ ] = dose if it differs, or a comment. The list is not random: actives were taken first. Their share in the collection is about 7.3%. Calls come from the whole dose curve; as a rule, active = well fitted curve in the direction sought with a large enough effect; inconclusive = small, poorly fitted or top-dose-only effect, or another doubt; inactive = no such curve, though single readings can be large; an effect the other way counts as inactive or inconclusive. % is set by controls: 0 for no effect and ±100 for the full control effect; potency is the fitted concentration of half-maximal effect.

How did Cc1cccc(N2C(=O)/C(=C/c3cccnc3)SC2=S)c1 do in these assays?
VP16 counter: inconclusive; RORg inh: inconclusive; Tau fluor cs: -6.1%; Tau fibril ThT: inconclusive; Tau fibril FP: 7.7%

Results for C/C(=N\NC(=O)Cc1ccccc1)c1ccc(Cl)s1 ?
VP16 counter: 2.2%; RORg inh: 2.3%

How did Cn1c(SC(C(=O)Nc2ccc(F)cc2)c2ccccc2)nc2ccccc21 (configuration not stated) do in these assays?
VP16 counter: inconclusive; RORg inh: 11.2µM*; Tau fluor cs: inconclusive; Tau fibril ThT: -11.1%; Tau fibril FP: inconclusive

Results for Oc1c(N=NC(=S)Nc2ccccc2F)c2ccccc2n1Cc1ccc(F)cc1 ?
VP16 counter: 3.55µM*; RORg inh: 2.82µM*; Tau fluor cs: inconclusive; Tau fibril ThT: inconclusive; Tau fibril FP: 8.7%

How did CN1C/C(=C/c2ccc(B(O)O)cc2)C(=O)/C(=C/c2ccc(B(O)O)cc2)C1 do in these assays?
VP16 counter: 4.47µM*; RORg inh: 2µM*

How did CCC(CC)c1nnc(NC(=O)Oc2ccccc2)s1 do in these assays?
VP16 counter: 0.0%; RORg inh: -2.7%; Tau fluor cs: 1.9%; Tau fibril ThT: 4.2%; Tau fibril FP: 6.1%

What do the screens show for `Cc1cccc(NC(=O)C2CCCN2S(=O)(=O)c2ccc(Cl)cc2)n1` (configuration not stated)?
VP16 counter: -7.2%; RORg inh: 18.5%

How did COc1cc(NC(=O)CCCOc2cc(=O)n(C)c3ccccc23)cc(OC)c1OC do in these assays?
Tau fluor cs: -11.4%; Tau fibril ThT: -10.0%; Tau fibril FP: -4.8%

How did CCOC(=O)c1sc(N(Cc2ccccc2)C(=O)COC(=O)c2ccc(O)cc2)nc1C do in these assays?
VP16 counter: inconclusive; RORg inh: inconclusive; Tau fluor cs: inconclusive; Tau fibril ThT: -3.0%; Tau fibril FP: 14.1µM*

What do the screens show for `Cn1nnc(NC(=S)NC(=O)c2cccc3c(Cl)cccc23)n1`?
VP16 counter: 2.82µM*; RORg inh: 0.891µM*

Results for Cc1ccc2nc(N(CCCN(C)C)C(=O)c3ccc(S(=O)(=O)N4CCc5ccccc5C4)cc3)sc2c1 ?
VP16 counter: 12.6µM*; RORg inh: 10µM*

Results for O=C(Nc1nnc(S(=O)(=O)N2CCCCC2)s1)c1cccc(Br)c1 ?
VP16 counter: 4.7%; RORg inh: inconclusive

Results for Cc1ccccc1NC(=O)c1nnn(-c2ccc3c(c2)OCCO3)c1N ?
VP16 counter: inconclusive; RORg inh: 0.631µM*

What do the screens show for `Cn1c(CCNC(=O)c2ccco2)nc2cc(NC(=O)c3ccco3)ccc21`?
VP16 counter: -7.2%; RORg inh: 1.3%; Tau fluor cs: -11.9%; Tau fibril ThT: -20.8%; Tau fibril FP: -1.0%

Results for CCCCCCCCCCCCC[N+](C)(C)Cc1ccccc1 ?
VP16 counter: 8.91µM*; RORg inh: inconclusive; Tau fluor cs: -5.5%; Tau fibril ThT: -14.5%; Tau fibril FP: 0.8%

What do the screens show for `CCNC(=S)N1CCC(C(O)(c2ccccc2)c2ccccc2)CC1`?
VP16 counter: 22.3%; RORg inh: -27.3%; Tau fluor cs: -7.9%; Tau fibril ThT: -2.6%; Tau fibril FP: -7.4%

Results for Nc1cc(N)c(OCC(F)(F)F)cc1OCC(F)(F)F ?
VP16 counter: -0.2%; RORg inh: -20.6%; Tau fluor cs: inconclusive; Tau fibril ThT: 3.16µM*; Tau fibril FP: 12.6µM*

Results for O=C(Cc1cccs1)N1CCN(c2ccc(F)cc2)CC1 ?
VP16 counter: -11.2%; RORg inh: -17.6%; Tau fluor cs: -7.9%; Tau fibril ThT: -9.6%; Tau fibril FP: -2.3%

What do the screens show for `O=C(Cc1ccccc1)N/N=C/c1cc(Br)cc(Br)c1O`?
VP16 counter: 1.58µM*; RORg inh: 0.794µM*

Results for CC(=O)n1nc(-c2ccccc2)nc1NCc1ccc(N(C)C)cc1 ?
VP16 counter: inconclusive; RORg inh: 15.7%; Tau fluor cs: inconclusive; Tau fibril ThT: inconclusive; Tau fibril FP: 3.0%

Results for CCS(=O)(=O)CCSc1nc2ccccc2s1 ?
VP16 counter: 24.4%; RORg inh: 3.6%; Tau fluor cs: -4.5%; Tau fibril ThT: 2.4%; Tau fibril FP: -9.1%

How did Cn1c(=N)n(CC(=O)c2ccccc2)c2ccccc21 do in these assays?
VP16 counter: 11.2µM*; RORg inh: 8.91µM*; Tau fluor cs: -3.0%; Tau fibril ThT: -8.2%; Tau fibril FP: -5.7%

What do the screens show for `Cc1ccc(N=Cc2sc(O)c3ccccc23)c(C)c1`?
VP16 counter: -15.1%; RORg inh: inconclusive; Tau fluor cs: -28.5%; Tau fibril ThT: inconclusive; Tau fibril FP: inconclusive

Results for S=C(NCC1CCCO1)Nc1cc(Cl)c(Cl)cc1Cl (configuration not stated) ?
VP16 counter: 17.8µM*; RORg inh: 3.16µM*; Tau fluor cs: -19.4%; Tau fibril ThT: 3.3%; Tau fibril FP: -9.7%

Results for CC(/C=C/c1ccc(N(C)C)cc1)=N\N=C1\NC(=O)CC(C(=O)Nc2ccccc2)S1 (configuration not stated) ?
VP16 counter: 3.55µM*; RORg inh: 2.24µM*; Tau fluor cs: inconclusive; Tau fibril ThT: inconclusive; Tau fibril FP: 8.9%

What do the screens show for `Cc1cccc(C(=O)Nc2nc3c(s2)CCCC3)c1`?
Tau fluor cs: -23.4%; Tau fibril ThT: inconclusive; Tau fibril FP: -14.1%

How did CC(C)Cc1nnc(NC(=O)c2cc(-c3ccccc3)nc3ccccc23)s1 do in these assays?
VP16 counter: inconclusive; RORg inh: 4.47µM*; Tau fluor cs: 1.6%; Tau fibril ThT: -4.5%; Tau fibril FP: 7.5%

Results for C=CCC(C)(O)c1ccccc1 (configuration not stated) ?
VP16 counter: 5.6%; RORg inh: 1.5%; Tau fluor cs: -0.9%; Tau fibril ThT: 2.5%; Tau fibril FP: 3.6%

What do the screens show for `CC1(C)C(=O)N(CC(=O)Nc2ccc(Br)cc2F)c2ccccc21`?
Tau fluor cs: -9.6%; Tau fibril ThT: -3.8%; Tau fibril FP: -0.6%

How did FC(F)(F)c1cc(CN2CCC3(CCNCC3)CC2)cc(C(F)(F)F)c1 do in these assays?
VP16 counter: -8.8%; RORg inh: -14.5%

How did O=C1S/C(=C\c2ccc(O)c([N+](=O)[O-])c2)C(=O)N1Cc1cccc([N+](=O)[O-])c1 do in these assays?
VP16 counter: 9.3%; RORg inh: 24.0%; Tau fluor cs: inconclusive; Tau fibril ThT: 11.2µM*; Tau fibril FP: 18.0%
